Our source for the Potency values is PubChem BioAssay (Tox21).

Records with an inconclusive call do not appear. Where a call stands in place of a potency, no number is given. Calls of active or inactive are those of the source. Calls follow the shape of the full dose curve.
Potency is read from the fitted curve at half-maximal effect.

For the assay, the target named is Beta-2 adrenergic receptor (Homo sapiens) (UniProt P07550). As to the kind of experiment: Adrenergic beta2 receptor (ADRB2) small molecule agonists, cell-based qHTS assay (AID 1963593). The note with it: CHO-ADRB2 cells, cAMP HTRF, 30 min; series mostly up to 92.4 µM. From the text: National Center for Advancing Translational Sciences [NCATS]
Sequence of Beta-2 adrenergic receptor (Homo sapiens) (P07550 whole entry, looked up): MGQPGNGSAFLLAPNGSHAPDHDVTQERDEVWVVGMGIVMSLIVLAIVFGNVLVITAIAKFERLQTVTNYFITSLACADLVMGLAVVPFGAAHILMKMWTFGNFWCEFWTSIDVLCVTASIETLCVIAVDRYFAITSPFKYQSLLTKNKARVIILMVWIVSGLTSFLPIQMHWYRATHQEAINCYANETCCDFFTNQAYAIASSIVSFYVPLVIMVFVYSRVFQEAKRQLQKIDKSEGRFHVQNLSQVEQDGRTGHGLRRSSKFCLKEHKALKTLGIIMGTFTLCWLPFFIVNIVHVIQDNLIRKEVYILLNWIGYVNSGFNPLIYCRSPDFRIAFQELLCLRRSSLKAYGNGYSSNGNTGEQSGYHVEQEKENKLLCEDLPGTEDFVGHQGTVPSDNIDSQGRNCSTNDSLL
Division of Preclinical Innovation [DPI]
U.S. Environmental Protection Agency [EPA]
National Institutes of Environmental Health Sciences [NIEHS]
National Toxicology Program [NTP]
U.S. Food and Drug Administration [FDA]
Beta adrenergic receptors (Beta-ARs) belong to the G-protein coupled receptor (GPCR) superfamily, includes three subtypes - beta1, beta2, and beta3. Beta1-AR is the predominant receptor subtype expressed in the heart, and beta2-AR is expressed in the kidney, lung, blood vessel and in the heart, and beta3 is found in the adipocytes. Beta1 and 2 ARs couple to Gs protein and elevate cyclic adenosine mono phosphate (cAMP), which activates protein kinase A and leads to the downstream signaling responsible for the physiological actions. Beta-AR agonists or antagonists are the most prescribed therapeutic agents for heart failure and asthma, and these were one of the first target receptors for the rational drug design. Tox21 10K compound library was screened using the cAMP-Gs dynamic assay (Cisbio Bioassays, Shelton, CT) to identify agonists/antagonists of the Gs-coupled human adrenergic, beta2 receptor (ADRB2) in the CHO-ADRB2 cell line (Codex BioSolutions, Inc. Gaithersburg, MD), which stably over-expresses ADRB2. The principle of cAMP-Gs dynamic assay is based on HTRF technology, which facilitates the fluorescence resonance energy transfer (FRET) between donor Europium cryptate and acceptor d2-labeled cAMP. The cAMP generated within cells competes with the red acceptor, d2-labled cAMP, for binding to the monoclonal anti-cAMP-cryptate (Europium donor). An increase in intracellular cAMP leads to the disruption of FRET signal, and the signal is inversely proportional to the cAMP concentration. Isoproterenol HCl (Sigma-Aldrich, St. Louis, MO) was used as a positive control in the screening.
Tox21 Assay Protocol Summary:
CHO-ADRB2 cells were dispensed at 1,000/well in 4uL assay medium into white/solid 1536-well plates (Greiner Bio-One North America Inc., Monroe, NC) using a Multidrop Combi dispenser (ThermoFisher Scientific, Waltham, MA). The assay plates were incubated at 37C and 5% CO2 for an overnight (18-20hr). Then positive control and test compounds dissolved in DMSO were transferred to the assay plates at 23nL using a Pintool station (Wako, San Diego, CA). Following the compound and positive control transfer, 1uL stimulation mix containing 100uM IBMX and 25uM Ro-20-1724 was added to each well of the assay plates using BioRAPTR Flying Reagent Dispenser (FRD, Beckman Coulter, Brea, CA). The assay plates were incubated at room temperature for 0.5hr. Then 2.5ul each d2-labled cAMP and anti-cAMP-cryptate solutions were added separately to each well of the assay plates using an FRD and the assay plates were incubated at room temperature for 1hr.
A general note: Quantitative high-throughput screening tests each substance at several concentrations.
In the case of `C[N+]1(C)CCCCC1`, the Potency entry was “inactive”.

As for `CCN(N=O)C(N)=O`, the Potency result was “inactive”.

Take `CCC[CH2][Sn]([Cl])([Cl])[CH2]CCC`: the Potency result is “inactive”.

With `CC(C)(C)OOC(=O)c1ccccc1`, the Potency entry was “inactive”.

Take `CCCCCCCCCBr`: the Potency result was “inactive”.

With `c1ccoc1`, the Potency entry is “inactive”.

Regarding `O=c1ccc(=O)[nH][nH]1`, the Potency result is “inactive”.

With `C[C@]12CCC(=O)C(O)=C1CC[C@@H]1[C@@H]2CC[C@]2(C)C(=O)CC[C@@H]12`, the Potency entry was “inactive”.

Take `Cc1cccc(C)c1NC(=O)CN1CCCC1=O`: the Potency entry was “inactive”.

For the compound `C=CC(C)=O`, the Potency entry is “inactive”.

On to `CCOP(=O)(CN(CCO)CCO)OCC`, for which the Potency result was “inactive”.

`Clc1ccc(C(Cl)(Cl)Cl)cn1`: the Potency result is “inactive”.

With `C=CC1CC=CCC1` (stereo not given), the Potency entry was “inactive”.

For the compound `CNC(=O)Oc1ccccc1OC(C)C`, the Potency result was “inactive”.

For `OC(O)C(Cl)(Cl)Cl`, the Potency entry is “inactive”.

For the compound `COc1ccccc1OC`, the Potency result was “inactive”.

`O=S(=O)(O)OOS(=O)(=O)O`: the Potency entry is “inactive”.

For the compound `CCSC(=O)N1CCCCCC1`, the Potency entry is “inactive”.

`N#Cc1cc([N+](=O)[O-])ccc1N`: the Potency result was “inactive”.

For the compound `CC(C)=CC1C(C(=O)OCN2C(=O)C3=C(CCCC3)C2=O)C1(C)C` (stereo not given), the Potency result is “inactive”.

Consider `CC(C)(C)OOC(C)(C)C`, for which the Potency entry was “inactive”.

Take `ClC1=C(Cl)C2(Cl)C3C(Cl)C(Cl)CC3C1(Cl)C2(Cl)Cl` (stereo not given): the Potency was 54.5 µM (active).

As to `O=S(=O)(Oc1ccc(Cl)cc1)c1ccc(Cl)cc1`, the Potency entry was “inactive”.

With `C=CC(N)=O`, the Potency result was “inactive”.

Consider `CC(O)CN(CC(C)O)CC(C)O` (stereo not given), for which the Potency result is “inactive”.

For `O=C1CCCN1`, the Potency entry was “inactive”.

In the case of `CCN(CC)C(=O)C(C)Oc1cccc2ccccc12` (stereo not given), the Potency entry was “inactive”.

In the case of `CCNc1nc(Cl)nc(NCC)n1`, the Potency result is “inactive”.

In the case of `O=[N+]([O-])CCO`, the Potency entry was “inactive”.

For the compound `Nc1ccc(Br)cc1`, the Potency result was “inactive”.

Consider `CCN(CC)C(=S)S`, for which the Potency entry was “inactive”.

With `O=S(=O)(c1ccccc1)c1ccccc1`, the Potency entry is “inactive”.

With `C[C@]12CC[C@H](O)CC1=CC[C@@H]1[C@@H]2CC[C@]2(C)C(=O)CC[C@@H]12`, the Potency entry is “inactive”.

On to `CC12CC1(C)C(=O)N(c1cc(Cl)cc(Cl)c1)C2=O` (stereo not given), for which the Potency result was “inactive”.

Consider `Nn1cnnc1`, for which the Potency result was “inactive”.

For `CCC[N+]1(C)CCCC1`, the Potency entry is “inactive”.

`Nc1ccc(Cc2ccc(N)cc2)cc1`: the Potency entry was “inactive”.

On to `C=CC(=O)OCCO`, for which the Potency result is “inactive”.

As for `COC(=O)C(Cl)C(=O)OC`, the Potency entry is “inactive”.

For the compound `CCC[N+](=O)[O-]`, the Potency entry is “inactive”.
